Measurements published in PubChem BioAssay (NCI).
This is part of a sample that, as a whole, favours compounds with a hit. Of some 83,000 tested, about 20% had one in any assay.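 Plates (96-well) were seeded with cells, treated with compound at one concentration, and incubated for 48 hours before percent growth was determined.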 The source made the active and inactive calls. Rule for the calls: active = growth percent below 10; inactive = the rest.

Experiments:
Assay in all cases: NCI-60 one-dose screen, 48 h (100 = growth as untreated, 0 = no growth, -100 = all killed)
Details in all cases: 10 µM unless noted
T-47D breast = tested on: T-47D breast
BT-549 breast = tested on: BT-549 breast
MDA-MB-435 melanoma = tested on: MDA-MB-435 melanoma
SW-620 colon = tested on: SW-620 colon
MCF7 breast = tested on: MCF7 breast
HCT-116 colon = tested on: HCT-116 colon
HCC-2998 colon = tested on: HCC-2998 colon
KM12 colon = tested on: KM12 colon

Measured: growth

FCc1nc2nc(Cl)c(Cl)nc2[nH]1
inactive: T-47D breast 101% | BT-549 breast 104% | MDA-MB-435 melanoma 107% | SW-620 colon 103% | MCF7 breast 96.5% | HCT-116 colon 101% | HCC-2998 colon 104% | KM12 colon 104%

CC1=NNC(=O)C1CCC(=O)N/N=C(\C)c1ccc2ccccc2c1 (stereo not given)
inactive: T-47D breast 146% | BT-549 breast 118% | MDA-MB-435 melanoma 86.5% | SW-620 colon 103% | MCF7 breast 98.9% | HCT-116 colon 92.7% | HCC-2998 colon 107% | KM12 colon 98.9%

COc1ccc(/C=N/C2=C(C#N)C(c3ccccc3[N+](=O)[O-])c3ccc4ccccc4c3O2)cc1 (stereo not given)
inactive: T-47D breast 79.4% | BT-549 breast 92.8% | MDA-MB-435 melanoma 98.5% | SW-620 colon 97.8% | MCF7 breast 56.4% | HCT-116 colon 83.3% | HCC-2998 colon 106% | KM12 colon 95.9%

COc1ccc2c(c1)c(CC(=O)NCCOCCOCC(=O)Nc1ccc(OC)c(C(N)=O)c1O)c(C)n2C(=O)c1ccc(Cl)cc1
inactive: T-47D breast 81.3% | BT-549 breast 81.1% | MDA-MB-435 melanoma 104% | SW-620 colon 99.4% | MCF7 breast 94.6% | HCT-116 colon 93.9% | HCC-2998 colon 93.5% | KM12 colon 99.4%

CCCCCCCCOC(=O)c1ccc(O)c(OC)c1
inactive: T-47D breast 82.7% | BT-549 breast 102% | MDA-MB-435 melanoma 106% | SW-620 colon 109% | MCF7 breast 66.9% | HCT-116 colon 102% | HCC-2998 colon 97.9% | KM12 colon 102%

COc1cccc(NC(=O)c2cccc(-c3cc(=O)c4c(OC)c(OC)c(OC)cc4o3)c2)c1
inactive: T-47D breast 44.4% | BT-549 breast 54.2% | MDA-MB-435 melanoma 81.2% | SW-620 colon 89.6% | MCF7 breast 87.7% | HCT-116 colon 60.7% | HCC-2998 colon 87.8% | KM12 colon 53.7%

N/C(=N\N=C\c1cc2ccccc2[nH]1)N/N=C/c1cc2ccccc2[nH]1
inactive: T-47D breast 88.8% | BT-549 breast 98.7% | MDA-MB-435 melanoma 104% | SW-620 colon 101% | MCF7 breast 69.8% | HCT-116 colon 86.8% | HCC-2998 colon 99.6% | KM12 colon 97.6%

CC[C@@]12C=CCN3CC[C@]4(c5cc(NC(=O)COc6cc(OCC(=O)Nc7cc8c(cc7OC)N(C)[C@H]7[C@@](O)(C(=O)OC)[C@H](OC(C)=O)[C@]9(CC)C=CCN%10CC[C@]87[C@@H]%109)cc7oc(-c8ccccc8)cc(=O)c67)c(OC)cc5N(C)[C@@H]4[C@](O)(C(=O)OC)[C@H]1OC(C)=O)[C@H]32
inactive: T-47D breast 77.3% | BT-549 breast 61.4% | MDA-MB-435 melanoma 42% | SW-620 colon 20.3% | MCF7 breast 26.1%
active: HCT-116 colon 0.866% | HCC-2998 colon -8.78% | KM12 colon -39.3%

Fc1cc(C2=NNC(c3ccc[nH]3)C2)ccc1-n1ccc(C(F)(F)F)n1 (stereo not given)
inactive: T-47D breast 76.7% | BT-549 breast 92.3% | MDA-MB-435 melanoma 98.7% | SW-620 colon 98.8% | MCF7 breast 83.3% | HCT-116 colon 98.7% | HCC-2998 colon 104% | KM12 colon 65.6%

FC(F)(F)c1cccc(Nc2ccccc2)c1
inactive: T-47D breast 101% | BT-549 breast 98.2% | MDA-MB-435 melanoma 101% | SW-620 colon 101% | MCF7 breast 93.5% | HCT-116 colon 95.2% | HCC-2998 colon 98.9% | KM12 colon 102%

O=C1OC(=O)C2C1CC=CC2c1ccccc1 (stereo not given)
inactive: T-47D breast 91.5% | BT-549 breast 93.1% | MDA-MB-435 melanoma 102% | SW-620 colon 86.7% | MCF7 breast 89% | HCT-116 colon 97.3% | HCC-2998 colon 79.9% | KM12 colon 84.8%

O=C(Nc1nc(-c2ccc(Br)cc2)cs1)c1cc(-c2ccc(Br)cc2)nc2ccc(Cl)cc12
inactive: T-47D breast 56.9% | BT-549 breast 100% | MDA-MB-435 melanoma 104% | SW-620 colon 85.7% | MCF7 breast 68.5% | HCT-116 colon 61.3% | HCC-2998 colon 92.8% | KM12 colon 83.3%

Brc1ccc(C2CC(c3cccc(Nc4ccncc4)c3)=NN2c2ccccc2)cc1 (stereo not given)
active: SW-620 colon -33.1%
inactive: T-47D breast 87.8% | BT-549 breast 84% | MDA-MB-435 melanoma 70.5% | MCF7 breast 24.5% | HCT-116 colon 77.4% | HCC-2998 colon 19.2% | KM12 colon 46.9%

C[C@]12C[C@H]1CC[C@]1(C)[C@@H]2CC[C@@]23C[C@H](CC[C@H]21)[C@@](O)(CO)C3
inactive: T-47D breast 90.7% | BT-549 breast 77% | MDA-MB-435 melanoma 59.1% | SW-620 colon 109% | MCF7 breast 97.8% | HCC-2998 colon 103% | KM12 colon 96.5%
active: HCT-116 colon -71.4%

CCNC(=O)c1[nH]cc(-c2ccc(OC)cc2)c1-c1cc(OC)c(OC)c(OC)c1
active: MDA-MB-435 melanoma -4.43%
inactive: T-47D breast 27.7% | BT-549 breast 72.5% | SW-620 colon 31.4% | MCF7 breast 24.4% | HCT-116 colon 15.3% | HCC-2998 colon 89.2% | KM12 colon 22.1%

CCCC/C(=N\N=C(N)N)c1ccc(F)cc1
active: MDA-MB-435 melanoma -19.8%
inactive: T-47D breast 38.9% | BT-549 breast 21.6% | SW-620 colon 23.8% | MCF7 breast 13.1% | HCT-116 colon 21.1% | HCC-2998 colon 37% | KM12 colon 15.7%

CN1CCN(c2ccc(NC3=C(Cl)C(=O)c4ncccc4C3=O)cc2C#N)CC1
inactive: BT-549 breast 96.3% | HCC-2998 colon 96.7% | KM12 colon 105%
active: T-47D breast -33.3% | MDA-MB-435 melanoma -92.9% | SW-620 colon -75.3% | MCF7 breast -59.9% | HCT-116 colon -56.7%

CN(C)C(=O)c1cc2cnc(Nc3ccc(-c4csc5c(=O)cc(N6CCOCC6)oc45)cc3)nc2n1C1CCCC1
active: T-47D breast -4.72% | BT-549 breast -79.1% | MDA-MB-435 melanoma -38.7% | SW-620 colon -45.6% | MCF7 breast -46.8% | HCT-116 colon -29.2% | HCC-2998 colon -44.6% | KM12 colon -86.9%

N#Cc1c(Nc2ccccc2)nn2cc(-c3nc4ccccc4s3)c(N)nc12
inactive: T-47D breast 68.9% | BT-549 breast 67.2% | MDA-MB-435 melanoma 93.6% | SW-620 colon 72.2% | MCF7 breast 63.3% | HCT-116 colon 76.4% | HCC-2998 colon 88% | KM12 colon 88.2%

CC(C)(C)OC(=O)N1C/C(=C\c2ccoc2)C(=O)/C(=C/c2ccoc2)C1
inactive: T-47D breast 82.4% | BT-549 breast 102% | MDA-MB-435 melanoma 98.2% | SW-620 colon 56.8% | MCF7 breast 20.5% | HCT-116 colon 21.7% | HCC-2998 colon 98.9% | KM12 colon 88.8%

COc1cccc(/C=C2\COc3ccc(-c4ccccc4)cc3C2=O)c1
inactive: BT-549 breast 13.1% | HCC-2998 colon 19.4%
active: T-47D breast -6.21% | MDA-MB-435 melanoma -25.8% | SW-620 colon -55.6% | MCF7 breast -3.38% | HCT-116 colon -23.8% | KM12 colon -37.3%

COc1ccc(C(=O)c2cc(C)c(OC)c(C)c2)c(OC)c1N(C(=O)C(Cl)Cl)C(=O)C(Cl)Cl
inactive: T-47D breast 52.4% | SW-620 colon 19% | MCF7 breast 13.4% | HCC-2998 colon 14.7%
active: BT-549 breast 5.7% | MDA-MB-435 melanoma -37.5% | HCT-116 colon 4.88% | KM12 colon 5.55%

NC(=O)c1cccc(-n2ccc3cc(NC(=O)Nc4cc(C(F)(F)F)cc(C(F)(F)F)c4)ccc32)n1
inactive: T-47D breast 44.7% | BT-549 breast 74.4% | MDA-MB-435 melanoma 50.5% | SW-620 colon 73.7% | MCF7 breast 27.2% | HCT-116 colon 38% | HCC-2998 colon 88.2% | KM12 colon 11.7%

COC(=O)N[C@H]1CCc2cc(OC)c(OC)c(OC)c2-c2ccc(SC)c(=O)cc21
inactive: T-47D breast 50.2% | SW-620 colon 16.9% | MCF7 breast 14.7%
active: BT-549 breast -4.09% | MDA-MB-435 melanoma -29.5% | HCT-116 colon 5.32% | HCC-2998 colon 6.51% | KM12 colon 1.21%

COc1cc(C(=O)c2cnc(-c3ccc4cc[nH]c4c3)[nH]2)cc(OC)c1OC
active: MDA-MB-435 melanoma -28.4% | HCT-116 colon -6.9% | HCC-2998 colon 6.12% | KM12 colon -9.92%
inactive: T-47D breast 59% | BT-549 breast 42.9% | SW-620 colon 19.2% | MCF7 breast 11.3%

CCOc1ccc(/C=N/Nc2cc(C)nc3ccc(Cl)cc23)cc1
active: SW-620 colon -72.8% | MCF7 breast 1.28% | HCT-116 colon -75.3%
inactive: T-47D breast 60.3% | BT-549 breast 80.6% | MDA-MB-435 melanoma 40.9% | HCC-2998 colon 27.5% | KM12 colon 33.3%

Clc1cc(Cl)cc(N2N=C(c3cccc(Nc4ccncc4)c3)CC2c2ccc3c(c2)OCO3)c1 (stereo not given)
active: MDA-MB-435 melanoma -85.4% | SW-620 colon -84.1% | MCF7 breast -19.3% | HCC-2998 colon -40.8% | KM12 colon -51.6%
inactive: T-47D breast 63.4% | BT-549 breast 93.8% | HCT-116 colon 65.3%

CC(=O)N1N=C(c2cccc(Nc3ccncc3)c2)CC1c1ccc2c(c1)OCO2 (stereo not given)
inactive: T-47D breast 74.1% | MDA-MB-435 melanoma 35.1% | SW-620 colon 86.2% | MCF7 breast 71.4% | HCC-2998 colon 94.2% | KM12 colon 88.2%
active: BT-549 breast -44.5% | HCT-116 colon -52.3%

Cc1ccc(C(c2c(O)c3cc(Br)ccc3[nH]c2=O)c2c(O)c3cc(Br)ccc3[nH]c2=O)cc1
inactive: T-47D breast 71.6% | BT-549 breast 87.4% | MDA-MB-435 melanoma 86.3% | SW-620 colon 102% | MCF7 breast 80.2% | HCT-116 colon 82.4% | HCC-2998 colon 94.4% | KM12 colon 88.2%

COc1ccc(-c2nc(N/N=C/c3cccc(O)c3)nc(N3CCOCC3)c2C#N)cc1
inactive: T-47D breast 72% | BT-549 breast 84.6% | MDA-MB-435 melanoma 97.7% | SW-620 colon 58.9% | MCF7 breast 61.7% | HCT-116 colon 59.1% | HCC-2998 colon 108% | KM12 colon 72.2%
